# Bioassay records (PubChem BioAssay)
# Bead autofluor: flagged as autofluorescent in microsphere protease counterscreen; compound autofluorescence counterscreen, microsphere flow cytometry; active compounds read high; fluorescence intensity (test concentration not listed); 360,000 compounds, 3.1% hits; AID 624483; in the data active = fluorescence intensity above about 16000; inconclusive = no clear call, values can overlap the other calls
# BoNT-A LC inh2: BoNT/A light chain protease inhibitors, primary screen, biochemical, flow cytometry, MLPCN library; multiplex microsphere protease substrate cleavage; 360,000 compounds, 0.17% hits; Botulinum neurotoxin type A light chain protease (Clostridium botulinum A str. ATCC 3502); inhibition, % at 10 µM; note: plate controls were buffer without enzyme for full effect and enzyme alone for no effect
# Anthrax LF inh2: Bacillus anthracis LF protease inhibitors, primary screen, biochemical, multiplex microsphere, MLPCN library; inhibition, % at 10 µM; 360,000 compounds, 0.12% hits; multiplex microsphere protease cleavage assay; AID 588501, 2011; Lethal factor (Bacillus anthracis), P15917; note: plate controls were buffer without enzyme for full effect and enzyme alone for no effect
# MazF activator: activators of E. coli MazEF toxin-antitoxin RNase, primary screen, biochemical, fluorescence, uHTS; Endoribonuclease toxin MazF (Escherichia coli (strain K12)), P0AE70; FAM/BHQ RNA-DNA oligo cleavage fluorescence, 5 h; activation, % at 20 µM; 350,000 compounds, 0.32% hits; in the data active = activation above about 50%
# BoNT-F LC inh: BoNT/F light chain protease inhibitors, primary screen, biochemical, flow cytometry, MLPCN library | inhibition, % at 10 µM | 360,000 compounds, 0.22% hits | Botulinum neurotoxin type F light chain protease (Clostridium botulinum) | AID 588497, 2011 | Multiplex microsphere protease cleavage assay; in the data active = inhibition above about 35%, passing the limit was not always enough; inconclusive = no clear call, values can overlap the other calls; note: plate controls were buffer without enzyme for full effect and enzyme alone for no effect
# Starred values were filed as active, the others as inactive; ? = inconclusive; · = not tested or not shown. Hits are enriched below; roughly 3.7% of the tested compounds scored in any of these assays. Cut-off read from the data, not from the text of the source, unless noted: active = inhibition above about 30%; inconclusive = no clear call, values can overlap the other calls; inactive = below that.
SMILES,Bead autofluor,BoNT-A LC inh2,Anthrax LF inh2,MazF activator,BoNT-F LC inh
COc1ccccc1Cc1c(-c2ccco2)nc2c(C)cc(Br)cn12,4928,4,13,·,-1
O=S(=O)(NCc1ccccc1)c1cccc(S(=O)(=O)N2CCOCC2)c1,21829*,2,-1,-3,4
Cc1ccc(NC(=O)OCC(F)(F)C(F)F)cc1NC(=O)OCC(F)(F)C(F)F,21692*,?,-9,9,-8
CN1CCC(N2CCN(C3CN(Cc4ccc(F)cc4)S(=O)(=O)C3)CC2)CC1 (configuration not stated),5786,0,5,·,-3
CCCCNc1oc(-c2ccc(OC)cc2)nc1S(=O)(=O)c1ccccc1,21088*,-1,-1,-5,-2
CCOC(=O)Cn1nc(C)n(-c2ccc(C(C)C)cc2)c1=O,16947*,-2,-4,-3,-5
COc1ccc(C(=O)N2CCC(C)(C(=O)O)C2)cc1OC (configuration not stated),2897,0,-1,·,-9
N#CC1(C#N)CC(C=O)=C(N)C1(C#N)CC(=O)c1ccc(F)cc1 (configuration not stated),5220,1,1,154*,-8
C=C1CCCC2OC(CC3=CC4/C(C)=C/CC(C)CC(/C=C(\C)C(O)C5CC(O)C(O)C(CCC(O)/C=C/C(C)=C/CCC6=NCCC(C3)C64C)O5)OC(=O)CC3OC(C(O)C1)C(O)C3O)CC(O)C2O (configuration not stated),5123,0,0,·,4
CCOC(=O)C1CCCN(C(=O)C(=O)c2cn(CC(=O)N3CCOCC3)c3ccccc23)C1 (configuration not stated),19022*,-53,-7,-5,-98
COc1ccc(C(=O)NC(=S)NCc2ccc(-c3nc4ccccc4o3)cc2)cc1OC,21219*,?,1,-16,-5
CC1CC(=O)N(Cc2ccccc2)c2ccccc2N1C=O (configuration not stated),20499*,0,-5,8,0
CC(c1ccco1)N(C(=O)c1ccc(C(F)(F)F)cc1)c1ccccn1 (configuration not stated),4270,0,-1,2,0
COc1ccc2c(=O)cc(-c3ccccc3F)oc2c1,3780,5,2,7,46*
CC1=C(C(=O)N(C)C)CC(CC(=O)NCCCN(C)C)C(=O)N1CCC1=CCCCC1 (configuration not stated),2861,0,-2,10,-6
CCN(CC)CCOC(c1ccccc1)c1ccc(C)cc1 (configuration not stated),2450,0,1,3,-7
Cc1c(C(=O)Nc2ccccc2-c2ccccc2)cccc1[N+](=O)[O-],20236*,4,-10,-4,3
O=C(NCc1ccco1)c1nn(-c2ccccc2)c(=O)c2ccccc12,21403*,1,-1,-6,0
Cc1ccc(S(=O)(=O)CCC(=O)OCc2nc(N)nc(Nc3ccccc3C)n2)cc1,5567,0,4,-2,-7
O=C1NC[C@H](CCCCN2C[C@H](Cc3ccccc3)N(CCC3CCCCC3)C(=O)C2=O)N(CC2CCCCC2)C1=O,6091,0,-3,·,-10
O=C(Nc1ccc(N2CCN(Cc3ccccc3)CC2)cc1)c1ncn[nH]1,23010*,0,-5,-4,-13
O=[N+]([O-])c1cccc(/C=C/c2ccc3cccc(O)c3n2)c1,3962,-1,-6,-4,?
COC(=O)c1cn(CCOc2ccc(C)cc2)c2ccccc12,22793*,-2,-3,-1,-3
O=C(CSc1ncccc1-c1nc2ccccc2[nH]1)NC1CC1,8002,7,4,-1,22
Cn1c(=O)cc(OCCCC(=O)NCc2ccco2)c2ccccc21,17294*,-2,-2,2,-3
Cc1cc(C(=O)NC2CCCc3ccccc32)no1 (configuration not stated),11714,1,2,-2,-1
Cc1ccc(CSCCNC(=O)/C=C/c2ccc(Cl)cc2)cc1,21860*,2,1,-7,3
Cc1cc(C=C2C(=O)N(C)C(=S)N(C)C2=O)c(C)n1C1CCCC1,4034,54*,38*,-36,27
O=C(Nc1ccccc1C(=O)O)c1cccc(NC(=O)c2ccc(Br)o2)c1,2174,0,-3,-11,11
CN(C)c1ccc(S(=O)(=O)N2CCCCC2)cc1NC(=O)CCNC(=O)c1ccccc1Cl,3937,0,-6,-2,-2
